# Data as given in PubChem BioAssay (NCI).
# Compounds without any hit were thinned out: in the full panel of roughly 83,000, 20% have a hit.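 Step 1: grow cells in 96-well plates. Step 2: add test compound at a single concentration. Step 3: incubate 48 h. Step 4: record percent growth.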 Activity calls are given as the source filed them.
# Tested on: MDA-MB-468 breast
# Test: NCI-60 one-dose screen, 48 h (100 = growth as untreated, 0 = no growth, -100 = all killed)
# Settings: 10 µM
# Experimental: Growth inhibition of the MDA-MB-468 human Breast tumor cell line is measured as a screen for anti-cancer activity. Cells are grown in 96 well plates and exposed to the test compound for 48 hours. Compounds are tested at a single concentration, which is 10^-5 M for most compounds. The reported endpoint is percent growth (GI% or GIPRCNT), where numbers from 0 - 100% represent growth inhibition, and numbers from -100% - 0 represent cell death. For example, a value of 40 represents 60% growth inhibition. A value of 0 means no net growth occurred over the course of the experiment. A value of -40 indicates 40% of cells at the beginning of the experiment died by the end of the experiment. A value of -100 means all cells are dead at the end of the experiment.
# NCI-60 Human Tumor Cell Lines Screen was performed using the standard one-dose NCI protocol, which is described in more detail at https://dtp.cancer.gov/discovery_development/nci-60/default.htm.
# Compounds with GIPRCNT values below 10 were considered active. Activity score was based on GIPRCNT using the following formula: […]
# Score is 0 for GIPRCNT values of 100 or above, 50 for GIPRCNT values of 0, and 100 for GIPRCNT values of -100.
row,SMILES,growth
1,COc1ccc(C(=O)/C=C/c2ccc(OCc3cccc(C(F)(F)F)c3)c(OC)c2)cc1OC,68.9% (inactive)

# Same assay, conditions: 10 µM unless noted
row,SMILES,growth
1,COc1cc(CSc2nc3ccc(C)cc3c(=O)n2-c2ccccc2)cc(OC)c1OC,-8.37% (active)
2,CN1CCN(c2ccc(C(=O)Nc3cccc(C#Cc4cccc5[nH]nc(N)c45)c3)cc2C(F)(F)F)CC1,-26.6% (active)
3,CC(C)OCC1CO1 (stereo not given),108% (inactive)
4,COc1ccc2c(c1)C(CC(=O)NN)CCC2 (stereo not given),102% (inactive)
5,COc1ccc(/C=C2\COc3ccc(-c4ccccc4)cc3C2=O)c(OC)c1,57% (inactive)
6,CCOC(=O)C1=C(c2ccccc2)N=C2N(c3ccccc3)N=C(C(C)=O)N2C1c1ccc(Br)cc1 (stereo not given),99.3% (inactive)
7,O=C(C[C@]1(O)C(=O)Nc2ccccc21)c1cccc(C(F)(F)F)c1,83.9% (inactive)
8,CN1CCC2(CC1)NC(=O)c1c(c3ccc(Cl)c(Cl)c3n1C)C2C#N (stereo not given),9.36% (active)
9,COc1cc2oc(-c3cccc(C(=O)Nc4ccc(C#N)cc4)c3)cc(=O)c2c(O)c1OC,77.3% (inactive)
10,CCc1ccc(C2=C/C(=C/c3ccccc3)C(=O)N2CCc2ccc(S(N)(=O)=O)cc2)cc1,109% (inactive)
11,Cn1c2c(cc(S(=O)(=O)c3ccccc3)c1=O)CCc1c-2cnn1-c1ccccc1Cl,91.9% (inactive)
12,COc1ccc(-c2cnnn2-c2cc(OC)c3c(c2)OCO3)cc1,40.9% (inactive)
13,CC1(C)COC(=S)N1,99.5% (inactive)
14,Cc1ccn2cc(Cc3cc(=O)oc4c3ccc3ccccc34)c(=O)nc2c1,117% (inactive)
15,COc1ccc(C(=O)CCC(=O)O)cc1,48% (inactive)
16,Clc1cccc(Cc2cn3cc(-c4ccccc4)nc3s2)c1,44.3% (inactive)
17,O=c1cc(-c2ccc(OCc3ccccc3)cc2)oc2c(I)c(OCc3ccccc3)cc(OCc3ccccc3)c12,102% (inactive)
18,N#Cc1ccc(NC(=O)Nc2ccc(Cc3ccc(NC(=O)Nc4ccc(C#N)cc4)cc3)cc2)cc1,-7.75% (active)
19,C#CCOc1cc(N(CC)CC)ccc1C(C(=O)NC(C)(C)C)N(C(=O)C1CCc2cc(F)ccc2O1)c1ccc(F)cc1F (stereo not given),20.9% (inactive)

row,SMILES,growth
1,O=C(c1ccc(O)c(C(=O)N2Cc3ccc(OCCC[P+](c4ccccc4)(c4ccccc4)c4ccccc4)cc3C2)c1)N1Cc2cccc(F)c2C1,2.97% (active)
2,O=C1Nc2c(ccc(Cl)c2Cl)/C1=C/c1ccc([N+](=O)[O-])cc1,103% (inactive)
3,CC(C)(c1ccc(OCC(O)CNCc2ccco2)cc1)c1ccc(OCC(O)CNCc2ccco2)cc1 (stereo not given),98.1% (inactive)
4,CCCCC(=O)N/N=C/c1cc(I)cc(I)c1O,69% (inactive)
5,C=C1C(=O)O[C@H]2[C@H]1CC/C(COC(=O)NCC(=O)Nc1ccc(OC)c(C(N)=O)c1O)=C\CC[C@@]1(C)O[C@@H]21,8.85% (active)
6,O=c1ccc2ccccc2o1,114% (inactive)
7,C#Cc1nc(/C=C\CCCCCCC(=O)NO)cs1,23.1% (inactive)
8,O=C(Nc1cccc(-n2cc(-c3ccncc3)c(-c3ccc(Cl)c(O)c3)n2)c1)Nc1cccc(C(F)(F)F)c1,10.5% (inactive)
9,COC(=O)c1nc(N)nc(C(=O)OC)c1C(=O)c1ccc(F)cc1,101% (inactive)
10,C=CC1=NC(C)(C)CC(C)O1 (stereo not given),109% (inactive)
11,CN(C)c1ncnc2c1nnn2C1OC(CO)C(O)C1O (stereo not given),-26.5% (active)
12,N#Cc1c(-c2cccs2)cc(-c2cccnc2)[nH]c1=O,101% (inactive)
13,CN(Cc1ccccc1)c1nc(Cl)c(C2CC(c3ccccc3)=NN2c2ccccc2)s1 (stereo not given),98.7% (inactive)
14,CCCCCCCCCC[C@@H](C)[C@@H]1CC(=O)N[C@H]([C@@H](C)O)C(=O)N[C@@H](C)C(=O)N[C@H](C)C(=O)N[C@@H](CCC(N)=O)C(=O)N[C@H](Cc2ccc(O)cc2)C(=O)N[C@@H](C(C)CC)C(=O)O1 (stereo not given in full),2.46% (active)
15,COC(=O)c1c(C(=O)OC)c2n(CC(=O)Nc3cccc4cccnc34)c3ccccc3n2c1C(=O)c1ccc(C)cc1,98.6% (inactive)
16,O=C(NCCCN1CCC(N2CCCCC2)CC1)C1=Cc2cc(Br)ccc2OC1,45.6% (inactive)
17,COc1ccc2nc(Cl)c(/C=C3\CC(c4ccccc4)=NN(c4ccccc4)C3=O)cc2c1,74.9% (inactive)
18,Fc1cccc(-c2[nH]nc3nc(Nc4cccnc4)sc23)c1,11.9% (inactive)
19,COc1ccc(OC)c(-c2nc(SCC(=O)c3ccc(C#N)cc3)[nH]c(=O)c2C#N)c1,94.3% (inactive)

# Same assay, conditions: 100 µM
row,SMILES,growth
1,COc1ccc(C(=O)/C=C/c2ccc(OCc3cccc(C(F)(F)F)c3)c(OC)c2)cc1OC,-2.26% (active)
